# Source: the supplement of paper PMC12819154, “High-throughput peptide-centric local stability assay extends protein–ligand identification to membrane proteins, tissues and bacteria” (Nature Structural & Molecular Biology, 2025)
# Compound: Nc1ncnc2c1ncn2[C@@H]1O[C@H](COP(=O)(O)OP(=O)(O)OP(=O)(O)O)[C@@H](O)[C@H]1O [adenosine 5'-triphosphate]
# Experiment: log2 fold change of tryptic peptide abundance, ligand vs vehicle (limited proteolysis) (log2 ratio); higher = more trypsin-susceptible (destabilized)
# Conditions: ligand concentration: 5 mM; sample: E. coli desalted lysate; replicate design: treated before aliquoting
# Procedure: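 HT-PELSA: desalted E. coli K-12 BW25113 lysate (with 12 mM MgCl2) incubated with 5 mM ATP (pH 7) or water for 30 min at 25 C, then a 4 min trypsin pulse at 22 C. Peptides were quantified by DIA-MS (4 replicates). Value is the peptide log2 fold change (treated/control); negative = stabilized. Scale: negative = ligand-stabilized region.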
# 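Further: lysate desalted by size exclusion to strip endogenous ATP, peptide intensities built from DIA-NN precursor signals, and peptides missing any value discarded before comparison.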
# UniProt P64554, sequence (P64554 whole entry): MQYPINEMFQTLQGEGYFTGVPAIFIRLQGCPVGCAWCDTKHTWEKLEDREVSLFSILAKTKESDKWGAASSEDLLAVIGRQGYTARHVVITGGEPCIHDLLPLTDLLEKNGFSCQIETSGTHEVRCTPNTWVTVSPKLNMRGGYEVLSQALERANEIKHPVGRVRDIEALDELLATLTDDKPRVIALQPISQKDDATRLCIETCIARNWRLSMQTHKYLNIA
# UniProt P0A9U6, sequence (P0A9U6 whole entry): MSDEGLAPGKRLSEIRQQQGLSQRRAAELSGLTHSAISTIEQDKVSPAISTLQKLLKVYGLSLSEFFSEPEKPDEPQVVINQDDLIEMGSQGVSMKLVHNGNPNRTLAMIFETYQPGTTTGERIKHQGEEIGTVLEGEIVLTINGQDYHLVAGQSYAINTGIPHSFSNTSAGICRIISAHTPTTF
# UniProt P75736, sequence (P75736 whole entry): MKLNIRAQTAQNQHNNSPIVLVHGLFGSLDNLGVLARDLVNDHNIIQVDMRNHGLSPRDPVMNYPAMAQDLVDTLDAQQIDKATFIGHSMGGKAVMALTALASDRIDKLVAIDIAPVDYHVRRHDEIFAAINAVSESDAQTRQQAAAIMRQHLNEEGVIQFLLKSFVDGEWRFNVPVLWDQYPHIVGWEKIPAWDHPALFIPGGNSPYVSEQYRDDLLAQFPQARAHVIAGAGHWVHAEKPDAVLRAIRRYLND
# UniProt P76035, sequence (P76035 whole entry): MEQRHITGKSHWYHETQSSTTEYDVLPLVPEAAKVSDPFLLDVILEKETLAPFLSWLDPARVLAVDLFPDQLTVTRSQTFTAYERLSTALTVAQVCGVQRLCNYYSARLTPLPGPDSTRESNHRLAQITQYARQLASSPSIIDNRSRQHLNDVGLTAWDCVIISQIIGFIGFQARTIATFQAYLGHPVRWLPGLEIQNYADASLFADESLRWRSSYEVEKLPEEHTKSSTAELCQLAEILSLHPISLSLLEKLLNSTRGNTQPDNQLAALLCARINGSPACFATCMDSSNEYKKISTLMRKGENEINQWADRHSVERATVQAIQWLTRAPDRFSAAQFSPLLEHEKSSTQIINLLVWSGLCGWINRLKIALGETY
# UniProt P69789, sequence (P69789 whole entry): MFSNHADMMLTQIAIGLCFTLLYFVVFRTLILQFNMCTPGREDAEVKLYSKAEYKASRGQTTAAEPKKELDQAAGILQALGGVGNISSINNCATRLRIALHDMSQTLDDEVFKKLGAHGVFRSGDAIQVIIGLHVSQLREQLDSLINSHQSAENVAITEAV
# UniProt P77300, sequence (P77300 whole entry): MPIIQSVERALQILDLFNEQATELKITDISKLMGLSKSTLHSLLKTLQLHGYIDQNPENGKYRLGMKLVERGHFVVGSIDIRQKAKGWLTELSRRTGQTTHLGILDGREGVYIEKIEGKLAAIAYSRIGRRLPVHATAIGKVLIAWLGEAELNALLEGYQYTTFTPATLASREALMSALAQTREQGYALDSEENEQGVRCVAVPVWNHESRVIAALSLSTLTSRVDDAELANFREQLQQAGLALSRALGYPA
# UniProt P45577, sequence (P45577 whole entry): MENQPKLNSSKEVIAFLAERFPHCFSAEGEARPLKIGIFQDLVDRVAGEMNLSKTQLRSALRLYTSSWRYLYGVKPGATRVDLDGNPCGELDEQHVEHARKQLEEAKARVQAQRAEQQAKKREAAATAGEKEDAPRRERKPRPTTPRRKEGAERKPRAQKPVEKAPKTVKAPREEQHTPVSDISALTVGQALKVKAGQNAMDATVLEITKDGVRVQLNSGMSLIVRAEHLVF
# UniProt P75728, sequence (P75728 whole entry): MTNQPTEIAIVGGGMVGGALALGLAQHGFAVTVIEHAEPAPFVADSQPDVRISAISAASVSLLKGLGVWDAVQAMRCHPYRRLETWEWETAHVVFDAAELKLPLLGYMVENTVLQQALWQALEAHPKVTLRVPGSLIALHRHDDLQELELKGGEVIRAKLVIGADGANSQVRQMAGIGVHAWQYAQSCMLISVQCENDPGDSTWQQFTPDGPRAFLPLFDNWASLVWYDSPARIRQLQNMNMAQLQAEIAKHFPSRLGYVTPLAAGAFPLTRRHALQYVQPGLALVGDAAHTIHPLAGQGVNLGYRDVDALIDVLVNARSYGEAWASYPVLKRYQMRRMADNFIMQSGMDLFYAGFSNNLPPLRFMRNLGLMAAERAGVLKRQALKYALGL
# UniProt P23836, sequence (P23836 whole entry): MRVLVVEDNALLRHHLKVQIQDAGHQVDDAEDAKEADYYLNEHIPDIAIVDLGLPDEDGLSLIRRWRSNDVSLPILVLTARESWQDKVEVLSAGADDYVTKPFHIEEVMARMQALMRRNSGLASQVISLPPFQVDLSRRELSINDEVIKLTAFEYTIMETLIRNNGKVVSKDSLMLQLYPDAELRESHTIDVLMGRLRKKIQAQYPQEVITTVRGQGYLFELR
# UniProt P0ADA3, sequence (P0ADA3 whole entry): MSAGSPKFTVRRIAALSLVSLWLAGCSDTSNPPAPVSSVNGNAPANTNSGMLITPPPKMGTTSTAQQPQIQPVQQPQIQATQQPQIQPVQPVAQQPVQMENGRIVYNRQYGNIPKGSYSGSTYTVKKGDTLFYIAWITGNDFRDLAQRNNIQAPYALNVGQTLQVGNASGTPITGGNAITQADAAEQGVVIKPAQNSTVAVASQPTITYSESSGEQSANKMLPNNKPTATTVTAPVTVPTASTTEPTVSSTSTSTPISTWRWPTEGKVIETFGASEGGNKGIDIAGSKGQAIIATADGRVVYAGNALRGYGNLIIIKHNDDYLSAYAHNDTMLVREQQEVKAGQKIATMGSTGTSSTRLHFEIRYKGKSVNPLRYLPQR
# UniProt P37760, sequence (P37760 whole entry): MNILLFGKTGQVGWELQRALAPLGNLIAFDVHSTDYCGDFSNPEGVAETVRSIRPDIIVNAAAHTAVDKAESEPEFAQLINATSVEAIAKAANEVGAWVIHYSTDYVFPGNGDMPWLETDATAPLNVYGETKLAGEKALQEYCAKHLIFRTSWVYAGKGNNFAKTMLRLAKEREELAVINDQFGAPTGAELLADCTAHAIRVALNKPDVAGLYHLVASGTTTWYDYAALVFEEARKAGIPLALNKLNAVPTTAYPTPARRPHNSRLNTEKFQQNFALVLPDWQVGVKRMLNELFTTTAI
# UniProt P76149, sequence (P76149 whole entry): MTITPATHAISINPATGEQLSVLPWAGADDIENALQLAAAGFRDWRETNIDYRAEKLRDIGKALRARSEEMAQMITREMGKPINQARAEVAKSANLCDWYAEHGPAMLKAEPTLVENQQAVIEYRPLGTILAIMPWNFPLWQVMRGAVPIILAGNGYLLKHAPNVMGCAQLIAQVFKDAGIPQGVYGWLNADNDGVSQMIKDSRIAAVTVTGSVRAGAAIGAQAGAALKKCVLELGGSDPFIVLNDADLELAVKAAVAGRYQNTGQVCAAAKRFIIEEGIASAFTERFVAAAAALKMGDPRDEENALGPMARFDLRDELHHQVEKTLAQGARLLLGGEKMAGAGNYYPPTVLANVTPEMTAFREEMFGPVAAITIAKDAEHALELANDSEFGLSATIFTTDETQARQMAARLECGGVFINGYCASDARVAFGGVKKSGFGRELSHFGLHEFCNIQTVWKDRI
# UniProt P03007, sequence (P03007 whole entry): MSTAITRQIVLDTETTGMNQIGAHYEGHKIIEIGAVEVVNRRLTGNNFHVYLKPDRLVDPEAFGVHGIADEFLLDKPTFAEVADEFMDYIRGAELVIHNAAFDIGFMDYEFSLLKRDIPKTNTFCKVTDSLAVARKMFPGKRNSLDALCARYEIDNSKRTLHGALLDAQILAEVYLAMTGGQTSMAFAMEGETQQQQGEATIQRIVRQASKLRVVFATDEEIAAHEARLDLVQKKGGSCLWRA
# UniProt P04825, sequence (P04825 whole entry): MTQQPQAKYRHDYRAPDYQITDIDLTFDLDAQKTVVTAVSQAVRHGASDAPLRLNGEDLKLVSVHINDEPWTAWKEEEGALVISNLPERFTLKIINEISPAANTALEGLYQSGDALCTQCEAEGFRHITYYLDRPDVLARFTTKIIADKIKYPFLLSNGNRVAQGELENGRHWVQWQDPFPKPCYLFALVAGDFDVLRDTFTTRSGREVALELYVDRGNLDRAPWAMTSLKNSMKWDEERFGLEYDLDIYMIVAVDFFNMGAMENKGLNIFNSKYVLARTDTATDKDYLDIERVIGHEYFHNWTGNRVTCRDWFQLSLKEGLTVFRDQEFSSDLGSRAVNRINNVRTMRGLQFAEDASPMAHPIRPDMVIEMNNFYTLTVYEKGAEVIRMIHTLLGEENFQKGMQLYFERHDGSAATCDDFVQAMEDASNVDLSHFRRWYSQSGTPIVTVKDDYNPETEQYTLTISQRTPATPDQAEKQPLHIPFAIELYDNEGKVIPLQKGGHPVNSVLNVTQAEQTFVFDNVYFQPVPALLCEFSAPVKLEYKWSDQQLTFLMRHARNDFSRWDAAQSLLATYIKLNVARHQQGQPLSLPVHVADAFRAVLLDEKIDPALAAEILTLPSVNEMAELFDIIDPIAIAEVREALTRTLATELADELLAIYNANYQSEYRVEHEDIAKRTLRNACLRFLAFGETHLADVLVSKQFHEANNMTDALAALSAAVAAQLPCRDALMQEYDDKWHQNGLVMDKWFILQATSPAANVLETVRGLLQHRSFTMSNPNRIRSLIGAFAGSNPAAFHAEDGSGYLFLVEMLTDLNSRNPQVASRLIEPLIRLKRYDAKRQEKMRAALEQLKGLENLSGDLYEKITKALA
# UniProt P46144, sequence (P46144 whole entry): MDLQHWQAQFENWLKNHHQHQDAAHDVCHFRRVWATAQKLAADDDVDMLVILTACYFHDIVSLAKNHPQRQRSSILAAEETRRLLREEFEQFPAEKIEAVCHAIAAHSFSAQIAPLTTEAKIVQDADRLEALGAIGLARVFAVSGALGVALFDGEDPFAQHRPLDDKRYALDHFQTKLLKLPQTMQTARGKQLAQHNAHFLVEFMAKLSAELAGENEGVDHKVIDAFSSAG
row,Target,log2 fold change
1,"UniProt P69789 (peptide sequence: LYSKAEYK, peptide start residue: 48)",-1.96
2,"UniProt P17169 (peptide sequence: LKSNIEEVR, peptide start residue: 530)",-0.459
3,"UniProt P07118 (peptide sequence: TGNMMQPQLADKIR, peptide start residue: 582)",2.07
4,"UniProt Q47147 (peptide sequence: QANRGEVALENTHPFTR, peptide start residue: 80)",0.755
5,"UniProt Q59385 (peptide sequence: LVTDEGEK, peptide start residue: 327)",1.76
6,"UniProt P03841 (peptide sequence: STFISSVKGKG, peptide start residue: 296)",0.922
7,"UniProt P45577 (peptide sequence: VAGEMNLSKTQLR, peptide start residue: 46)",0.623
8,"UniProt P0ADA3 (peptide sequence: IATMGSTGTSSTR, peptide start residue: 346)",0.385
9,"UniProt P76536 (peptide sequence: ALSGGVGAEELK, peptide start residue: 66)",0.555
10,"UniProt P23830 (peptide sequence: EALGVLHFK, peptide start residue: 132)",-0.891
11,"UniProt P27249 (peptide sequence: VEDLFIIATADRR, peptide start residue: 854)",0.328
12,"UniProt P32053 (peptide sequence: AFEKPQKK, peptide start residue: 202)",-0.721
13,"UniProt P75728 (peptide sequence: LVIGADGANSQVR, peptide start residue: 160)",0.798
14,"UniProt P77306 (peptide sequence: TLSPEDLR, peptide start residue: 123)",0.57
15,"UniProt P0ABM9 (peptide sequence: DEAQEQQFR, peptide start residue: 27)",0.867
16,"UniProt P75736 (peptide sequence: SFVDGEWR, peptide start residue: 165)",-1.28
17,"UniProt P39099 (peptide sequence: SRIATTEPGTK, peptide start residue: 330)",0.877
18,"UniProt P39353 (peptide sequence: EGVIGEILSCHTKR, peptide start residue: 135)",-0.665
19,"UniProt P0A9U6 (peptide sequence: VSPAISTLQK, peptide start residue: 45)",0.654
20,"UniProt P23836 (peptide sequence: VLVVEDNALLR, peptide start residue: 3)",0.563

row,Target,log2 fold change
1,"UniProt P05055 (peptide sequence: GDISEFAPR, peptide start residue: 546)",-0.643
2,"UniProt P03007 (peptide sequence: VTDSLAVAR, peptide start residue: 127)",0.313
3,"UniProt P06989 (peptide sequence: KSADPETSYTAK, peptide start residue: 126)",-0.912
4,"UniProt P37744 (peptide sequence: KGFIDVEQVRK, peptide start residue: 261)",-0.836
5,"UniProt P77300 (peptide sequence: STLHSLLK, peptide start residue: 38)",-0.881
6,"UniProt P30014 (peptide sequence: TAVLFCEIVNR, peptide start residue: 190)",-2.04
7,"UniProt P51024 (peptide sequence: QLIEMNR, peptide start residue: 75)",-0.359
8,"UniProt P77739 (peptide sequence: IGWQLELAAEK, peptide start residue: 152)",-0.651
9,"UniProt P37760 (peptide sequence: ALQEYCAK, peptide start residue: 138)",-1.03
10,"UniProt P76035 (peptide sequence: TIATFQAYLGHPVR, peptide start residue: 176)",0.609
11,"UniProt P21507 (peptide sequence: DVLGSAPTGTGK, peptide start residue: 43)",-3.34
12,"UniProt P64554 (peptide sequence: NGFSCQIETSGTHEVR, peptide start residue: 111)",-0.431
13,"UniProt P45527 (peptide sequence: KLQEAVSFVHQHRR, peptide start residue: 46)",0.779
14,"UniProt P32141 (peptide sequence: ASGGFAMLAVDQR, peptide start residue: 12)",-0.432
15,"UniProt P0DMC5 (peptide sequence: FTDTGCIVLHVR, peptide start residue: 600)",-1.13
16,"UniProt P46144 (peptide sequence: RVWATAQK, peptide start residue: 32)",-1.44
17,"UniProt P32134 (peptide sequence: ACISGQGDMPFK, peptide start residue: 221)",-1.02
18,"UniProt P04825 (peptide sequence: GLENLSGDLYEK, peptide start residue: 853)",-0.937
19,"UniProt P76149 (peptide sequence: AGAAIGAQAGAALKK, peptide start residue: 216)",-1.54
